Screening results as filed in PubChem.
HCMV antiviral: human cytomegalovirus inhibition; HFF cells, HCMV-luciferase reporter, 72 h; hits give low values; activity change, negative = inhibition, % at 57.5 µM; 410,000 tested, 4.5% active; in the data active means activity change below about -60%; inconclusive means no clear call, values can overlap the other calls; inactive means above about -39%; further: on the % scale 0 is the no-effect control and ±100 the full control effect
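Steps: HFFs plated, 16 h 37C; compounds added; HCMV-luciferase added to MOI 1 PFU/cell; 72 h 37C; OneGlo reagent, 5 min room temperature; luminescence read, normalized to controls.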
Shiga toxin inh: inhibitors of Shiga toxin in Vero cells | Vero cells, Shiga toxin protein synthesis inhibition reporter | inhibition, % at 38.7 µM | 290,000 tested, 9.2% active; in the data active means inhibition mostly above about 28%, no sharp cut-off; inactive means mostly below about 43%; further: 0% is about no effect
CHX counter: counter-screen hit for Shiga toxin inhibitors, cycloheximide; cell reporter, cycloheximide protein synthesis inhibition counterscreen; max response, %; 300,000 tested, 12% active; in the data active means max response mostly above about 13%, no sharp cut-off; inactive means mostly below about 14%; further: read at 38.3 µM for the half of the compounds with a filed dose; 0% is about no effect
Pf growth 48h: P. falciparum growth inhibition at 48 hours (one generation); P. falciparum luciferase growth in erythrocytes, 48 h; 310,000 tested, 5.9% active; Potency, µM (highest dose often 28.7 µM), for inactives: top-dose activity change, negative = inhibition, most hits filed as inhibitors; further: potency means the concentration at half of the fitted maximal effect; on the % scale 0 is the no-effect control and ±100 the full control effect
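Read-out is firefly luciferase luminescence from an integrated reporter in P. falciparum, so falling signal marks reduced parasite growth. Infected erythrocytes were at 2% hematocrit and 0.1% parasitemia (final) in Albumax-supplemented RPMI 1640.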
Pf growth 96h: P. falciparum growth inhibition at 96 hour, primary screen for plastid delayed-death inhibitors | P. falciparum luciferase reporter growth, 96 h | Potency, µM (highest dose often 28.7 µM), without a hit: at the top dose activity change, negative = inhibition, usual class: inhibitors | 320,000 tested, 6.9% active | AID 504834; further: potency means the concentration at half of the fitted maximal effect; on the % scale 0 is the no-effect control and ±100 the full control effect
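Plates of compound plus infected erythrocytes (2% hematocrit, 0.05% parasitemia final) incubate 96 hours, 37 C, 5% CO2. Detection reagent added; reduced luminescence from the parasites' luciferase reporter flags inhibition.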
Starred values were filed as active, the others as inactive; u = inconclusive; x = no result shown; [ ] = remark or other dose. Only some compounds are listed: those with a hit (about 20% of all), similar ones and a draw of the others. Unless noted, the call rests on the fitted dose curve; in most records, active means well fitted inhibition curve with a large enough effect; inconclusive means small, poorly fitted or top-dose-only effect, or another doubt; inactive means no such curve, though single readings can be large or run the other way.

SMILES	HCMV antiviral	Shiga toxin inh	CHX counter	Pf growth 48h	Pf growth 96h
CCOc1cccc(CNc2ccc(O)cc2)c1OCc1ccccc1Cl	u	13.4	1.0	u	u
CC(C)NC(=O)NC(=O)CN1C(=O)NC(Cc2c[nH]c3ccccc23)C1=O (centres undefined)	30.7	36.2	11.8	19.3%	-7.9%
CCOC(=O)C1CCN(C(=O)c2nn(-c3ccc(OC)c(Cl)c3)c(=O)c3c2c2ccccc2n3C)CC1	57.3	x	x	x	x
C=CCn1c(NCc2ccc(OC)cc2)nc2ccccc21	36.2	39.9*	18.5*	14.9%	u
O=C(CCSc1nnc2ccccn12)Nc1ccc2c(c1)OCO2	13.3	21.7	17.4	11.0%	-2.1%
Cc1ccc2c(CNC3CCCCC3)c(C(=O)O)n(Cc3ccc(F)cc3)c2c1	1.2	x	x	x	x
COC(=O)c1ccc(NC(=S)NCC2CC2)cc1	u	96.8*	63.1*	45.3%	32.7%
CCOc1ccc(NC(=O)c2ccc(NC(=S)NC3CC3)cc2)cc1	u	50.6*	11.3	u	2.5%
COc1cc(/C=N/n2cnn(Cc3ccccc3Cl)c2=S)cc(OC)c1OC	u	-4.1	5.3	u	-7.8%
COc1ccc(/C(C)=N/NC2=NCCN2)cc1Cl	58.6	2.7	-3.3	4.65µM*	3.7µM*
CCN(CC(=O)Nc1ccc(NC(C)=O)cc1)C(=O)c1ccc2c(c1)S(=O)(=O)N=C1CCCCCN12	-18.7	x	x	-24.5%	35.3%
O=C(N/N=C/c1ccc([N+](=O)[O-])o1)c1sc2ccccc2c1Cl	u	3.7	-2.4	u	1.65µM*
Cc1ccc2c(CSc3nnc4ccccn34)cc(=O)oc2c1C	41.0	60.2*	17.0	33.9%	-12.5%
COC(=O)CSc1nc(NC(C)(C)C)nc(N(C)C)n1	32.8	106.9	33.0*	-1.0%	u
CCCc1c(C(=O)Nc2ccc(OC)cc2)cnn1-c1ccccc1	-16.1	53.6*	21.6*	8.1%	u
COc1ccc(S(=O)(=O)N2CCC(C(=O)Nc3cc(Cl)ccc3N3CCOCC3)CC2)cc1OC	2.1	x	x	u	u
CCC(C(=O)c1ccccc1)N(C(=O)c1ccccc1Cl)N1C(=O)C2C3C=CC(C3)C2C1=O (centres undefined)	-24.5	-17.3	1.0	u	10.4µM*
COc1ccc(C(=O)/C(=C/N(C)C)S(=O)(=O)c2ccccc2)cc1	43.3	60.9*	27.3*	84.3%	138.0%
O=C(CNC(=O)C12CC3CC(CC(C3)C1)C2)N1CCN(S(=O)(=O)c2cccs2)CC1	u	-2.0	-2.7	u	u
COc1ccc2nc(NC(=O)CCc3ccc(OC)c(OC)c3)sc2c1	-37.7	29.6	30.3*	u	11.7µM*
CCOc1cc(N2CCOCC2)c(OCC)cc1NC(=O)c1c(-c2ccccc2Cl)noc1C	3.3	-9.6	14.2	5.86µM*	u
O=C(Nc1nc(-c2ccccc2)cs1)c1ccc(S(=O)(=O)N2CCc3ccccc32)cc1	-77.4*	10.0	1.8	u	u
Cc1c(C(=O)OC2CCCCC2)[nH]c2c1C(=O)CC(c1ccc(C(C)(C)C)cc1)C2 (centres undefined)	-11.8	x	x	x	x
O=C(COc1ccccc1F)Nc1ccc2c(c1)OCCO2	-14.4	102.9*	56.2*	96.3%	31.0%
CC(NC(=O)CCCCCCN1C(=O)c2ccccc2C1=O)c1ccc2c(c1)CCCC2 (centres undefined)	-38.9	-5.1	1.5	-24.9%	u
SMILES	HCMV antiviral	Shiga toxin inh	CHX counter	Pf growth 48h	Pf growth 96h
CN(Cc1ccccc1)c1ccc([N+](=O)[O-])cc1C(=O)O	-1.7	-6.0	-2.4	-7.8%	1.3%
Cc1ccc(C(=O)N2CCOCC2)cc1S(=O)(=O)N1CCCC1	-10.4	12.6	-3.3	4.9%	103.2%
Cc1occc1C(=O)NNS(=O)(=O)c1ccc([N+](=O)[O-])cc1	u	4.0	-2.9	8.8%	-16.5%
Nc1cnc(Nc2ccc(Br)cc2)nc1N	2.4	57.8*	27.5*	-57.1%	u
O=C(CCNS(=O)(=O)c1ccc2c(c1)CCC(=O)N2)Nc1ccc2c(c1)OCCO2	-25.2	55.6*	29.4*	30.7%	u
COc1ccccc1C#Cc1ccc2c(=O)c3ccccc3n(C)c2c1	-11.0	19.6	5.9	u	u
Cc1ccn2c(NC3CCCCC3)c(-c3cccc(-c4cccc(Cl)c4)c3)nc2c1	-3.0	x	x	8.28µM*	10.4µM*
CCCCNC(=O)CNC(=O)c1nn(-c2ccc(OC)cc2)c(=O)c2ccccc12	-25.2	-4.7	-2.7	x	u
Cn1cccc1/C=N/NC(=O)c1sc2ccccc2c1Cl	-102.2*	66.2	40.4*	83.9%	113.4%
Cc1ccc(N2CCN(C(=O)c3noc4c3COc3ccc(C)cc3-4)CC2)c(C)c1	-6.0	x	x	x	x
Cc1cccc(OCC(=O)NNC(=O)c2ccccc2OCc2c(C)noc2C)c1	-9.1	x	x	u	u
CC(=O)Nc1nc2ccccc2n1Cc1ccccc1	-10.8	-14.2	-3.6	u	11.7µM*
CC(C)NC(NC(=O)/C=C/c1ccccc1)C(Cl)(Cl)Cl (centres undefined)	16.0	-19.8	0.7	1.6%	1.04µM*
Nc1ccn(C2OC(COP(=O)(O)O)C(O)C2O)c(=O)n1 (centres undefined)	-96.9*	x	x	x	x
Fc1ccc2nc(N3CCCC3)sc2c1	14.1	84.7*	44.1*	205.7%	199.5%
COc1ccc2[nH]c(C)c(CCN(Cc3cccs3)C(=S)Nc3ccc(F)cc3)c2c1	x	9.9	-1.3	1.65µM*	2.33µM*
Cc1ccc(C(=O)NCCc2c[nH]c3ccccc23)c(C)c1	174.4	87.2*	79.5*	108.3%	234.7%
